{"source": "PubChem BioAssay AID652054", "about": "(National Center for Advancing Translational Sciences (NCATS), 2013)", "note": "Hit rate of the full screen: of about 360,000 compounds, about 9,100 (2.5%) were called active. Another 4% or so got no clear call; they are omitted. Only a selection was taken, and actives are over-represented in it overall. Values without a mark were called inactive. No stated cut-off is given here; in the data, active means max response below about -50%; inconclusive means no clear call, values can overlap the other calls; inactive means above that. On the % scale 0 is the no-effect control and ±100 the full control effect.", "data": [{"target": "D(3) dopamine receptor (Homo sapiens) (UniProt P35462)", "sequence (P35462 whole entry, looked up)": "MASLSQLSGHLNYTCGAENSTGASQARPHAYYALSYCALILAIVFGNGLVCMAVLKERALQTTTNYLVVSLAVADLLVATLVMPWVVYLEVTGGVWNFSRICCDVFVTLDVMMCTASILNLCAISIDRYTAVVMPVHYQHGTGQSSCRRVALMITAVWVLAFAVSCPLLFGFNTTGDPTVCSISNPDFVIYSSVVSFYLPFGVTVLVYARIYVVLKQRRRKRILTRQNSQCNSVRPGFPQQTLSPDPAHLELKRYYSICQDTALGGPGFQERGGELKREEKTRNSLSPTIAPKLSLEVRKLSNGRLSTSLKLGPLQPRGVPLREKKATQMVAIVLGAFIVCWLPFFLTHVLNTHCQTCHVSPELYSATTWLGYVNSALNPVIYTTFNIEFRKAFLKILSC", "experiment": "qHTS of D3 Dopamine Receptor Antagonist: qHTS", "details": "D3R cells, DiscoveRx beta-arrestin luminescence, antagonist mode; active compounds read low", "how_it_was_run": "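Cells plated overnight at 1500 cells/well, then exposed to library compounds with dopamine controls for 90 minutes at 37 degrees C. DiscoveRx reagent added for 30–60 minutes at room temperature; luminescence read, quantitative HTS format.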", "values": [{"smiles": "COc1cccc(C(NC(C)=O)c2nc(-c3ccccc3OC)cs2)c1", "note": "(centres undefined)", "max response, negative = inhibition": "0%"}, {"smiles": "Clc1cccc(-c2nc3nc4ccccc4nc3n2Cc2ccco2)c1", "max response, negative = inhibition": "-72.7% (active)"}, {"smiles": "CCOC(=O)C1C(=O)NCC1c1ccccc1", "note": "(centres undefined)", "max response, negative = inhibition": "-22.2%"}, {"smiles": "O=C(c1cccs1)N1C[C@H](n2cc(C3CC3)nn2)[C@@H](O)C[C@@H]1c1ccccc1", "max response, negative = inhibition": "-2.86%"}, {"smiles": "COc1ccc(C(=O)NC(=O)CSc2nnc(-c3ccco3)n2-c2ccccc2)cc1", "max response, negative = inhibition": "-3.83%"}, {"smiles": "Cc1ccc(NC(=O)c2ccc(CSc3ncnc4nc[nH]c34)cc2)c(C)c1", "max response, negative = inhibition": "-9.41%"}, {"smiles": "O=[N+]([O-])/C=C/c1ccc2c(ccn2Cc2ccccc2)c1", "max response, negative = inhibition": "-54.4% (active)"}, {"smiles": "CC(=O)Nc1ccc(C=Cc2ccc([N+](=O)[O-])cc2)cc1", "max response, negative = inhibition": "-0.898%"}, {"smiles": "O=C(CNC(=O)c1ccccc1)Oc1ccc([N+](=O)[O-])cc1", "max response, negative = inhibition": "-54.6% (active)"}, {"smiles": "Cc1ccc(S(=O)(=O)Nc2nc3ccccc3nc2N2CCc3ccccc3C2)cc1", "max response, negative = inhibition": "-50.8% (active)"}, {"smiles": "O=C(c1ccc(Br)o1)N1CCN(CCOc2ccccc2)CC1", "max response, negative = inhibition": "27.8%"}, {"smiles": "CCOc1ccc(NS(=O)(=O)c2ccc(C(=O)NCC(c3ccccc3OC)N3CCCC3)cc2)cc1", "note": "(centres undefined)", "max response, negative = inhibition": "-13.6%"}, {"smiles": "CC1(C(=O)NS(=O)(=O)c2cccs2)CCN1C(=O)Cc1ccc(-c2ccccc2)cc1", "note": "(centres undefined)", "max response, negative = inhibition": "15.7%"}, {"smiles": "CC(=O)c1cccc(S(=O)(=O)N2CCC(n3nnc4cc(F)ccc43)CC2)c1", "max response, negative = inhibition": "-14.5%"}, {"smiles": "O=C(NN=Cc1ccccc1)c1ccccc1", "max response, negative = inhibition": "-25.4%"}, {"smiles": "COc1ccc(NC(=O)CCn2ccnc2)c(OC)c1", "max response, negative = inhibition": "-22.6%"}, {"smiles": "CCN(CC)C(=O)C1=C(C)N(Cc2ccc(OC)cc2)C(=O)C(CC(=O)NCCCCc2ccccc2)C1", "note": "(centres undefined)", "max response, negative = inhibition": "17.3%"}, {"smiles": "O=C1NC(O)CCN1C1CC(O)C(CO)O1", "note": "(centres undefined)", "max response, negative = inhibition": "11%"}, {"smiles": "Cc1ccc(CN2CCN(Cc3ccc4ncccc4c3)CC2CCO)cc1", "note": "(centres undefined)", "max response, negative = inhibition": "-16%"}, {"smiles": "COc1ccc(CNC(=O)c2c(C)cc(=O)oc2C)cc1OC", "max response, negative = inhibition": "2.8%"}, {"smiles": "O=C(CCc1ccc(O)cc1)NN=Cc1cc(Br)ccc1O", "max response, negative = inhibition": "-3.37%"}, {"smiles": "CCc1ccccc1NC(=O)CN1CCN(C(=O)c2cc(C3CC3)nn2-c2ccccc2)CC1", "max response, negative = inhibition": "13.7%"}, {"smiles": "O=C(Nc1cccc(C(=O)O)c1)/C(=C\\c1ccccc1)NC(=O)c1ccc(Br)o1", "max response, negative = inhibition": "-22%"}, {"smiles": "COc1ccc(S(=O)(=O)N[C@@H]2C=C[C@@H](CC(=O)N3CCc4ccccc4C3)O[C@@H]2CO)cc1", "max response, negative = inhibition": "-0.0851%"}, {"smiles": "Cc1cc(-n2nc(C)cc2C)n2ncc(-c3ccccc3)c2n1", "max response, negative = inhibition": "17.7%"}, {"smiles": "COc1ccc(CCNC(=O)CN(c2ccccc2)S(=O)(=O)c2ccccc2)cc1", "max response, negative = inhibition": "-3.43%"}, {"smiles": "COc1ccccc1N1CCN(Cc2cc(OC)c3c(c2)OCO3)CC1", "max response, negative = inhibition": "-91.2% (active)"}, {"smiles": "O=C(NC(c1ccc(-c2ccccc2)cc1)c1cnccn1)C1CCN(CCOc2ccc(Cl)cc2Cl)CC1", "note": "(centres undefined)", "max response, negative = inhibition": "-24.7%"}, {"smiles": "CC1CN(CCOc2ccccc2[N+](=O)[O-])CC(C)O1", "note": "(centres undefined)", "max response, negative = inhibition": "-93.5% (active)"}, {"smiles": "S=C(NN=C1CCN(Cc2ccccc2)CC1)NC1CCCCC1", "max response, negative = inhibition": "-1.61%"}, {"smiles": "CCCCC/C=C/C1=CC(=O)C[C@H](c2ccc(Cl)cc2)C1", "max response, negative = inhibition": "8.93%"}, {"smiles": "C[C@H](CO)N1C[C@H](C)[C@@H](CN(C)S(=O)(=O)c2ccc(Oc3ccccc3)cc2)OCc2cn(nn2)CCCC1=O", "max response, negative = inhibition": "2.13%"}, {"smiles": "CN1OC[C@@H]2CN(C(=O)C(C)(C)C)[C@H](c3ccc(-n4ccnc4)cc3)C[C@@H]21", "max response, negative = inhibition": "22.8%"}, {"smiles": "Cc1nc2c(OCc3cccc(Cl)c3)cccn2c1N(C)CC1CC1", "max response, negative = inhibition": "-0.943%"}, {"smiles": "COc1ccccc1NC(=O)CCN1CCN(c2ccc(Cl)cc2)CC1", "max response, negative = inhibition": "-52.9% (active)"}, {"smiles": "CC1(C(=O)NS(=O)(=O)c2ccccc2)CCN1C(=O)Cc1ccc(-c2ccccc2)cc1", "note": "(centres undefined)", "max response, negative = inhibition": "-7.77%"}, {"smiles": "COc1ccc(CS(=O)/C(Cl)=C(/Cl)C(=O)Nc2ccc(OC)nc2)cc1", "note": "(centres undefined)", "max response, negative = inhibition": "-91.9% (active)"}, {"smiles": "COc1ccc(-c2nc3ccc(Br)cn3c2Cc2ccc(C)cc2)cc1OC", "max response, negative = inhibition": "33.3%"}, {"smiles": "O=C(Nc1ccccc1)N1CCC(C(=O)N2CCN(Cc3ccccc3)CC2)CC1", "max response, negative = inhibition": "0%"}, {"smiles": "Cc1cc(C)c2c(=O)[nH]c(SCC(=O)Nc3ccc(Br)cc3)nc2n1", "max response, negative = inhibition": "-52.3% (active)"}, {"smiles": "CN(C)C(=O)c1cccc(-c2cnc3c(NC=O)cc(-c4ccc(F)cc4)cn23)c1", "max response, negative = inhibition": "95.3%"}, {"smiles": "Cc1cccc(C)c1NC(=O)CSc1nc2c([nH]1)c(=O)n(C)c(=O)n2C", "max response, negative = inhibition": "-7.1%"}, {"smiles": "CC1(C(=O)NS(=O)(=O)c2ccccc2)CCN1C(=O)C1CCCCC1", "note": "(centres undefined)", "max response, negative = inhibition": "-29.5%"}, {"smiles": "Fc1ccccc1/C=N/n1c(-c2cccnc2)n[nH]c1=S", "max response, negative = inhibition": "-11.6%"}]}]}
